Compound activity from PubChem BioAssay.
Compounds with a hit are over-represented: about 0.92% of the library has one in this group of screens.
BLM helicase inh: blocks DNA unwinding by human BLM helicase; P54132; recombinant BLM DNA unwinding, fluorescence dequenching; Potency, µM (titrated, usually from 56.1 µM), inactives show at the highest dose activity change, negative = inhibition, hits mostly inhibitors; hit rate 0.2% among 350,000; AID 2528;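 note: plate controls were vehicle for no effect and no enzyme for full effect; nearly all actives have a fitted effect of over 35% in size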
APEX1 inh: APE1 (human) endonuclease inhibition; P27695; recombinant APE1, TAMRA/BHQ-2 abasic DNA cleavage fluorescence; Potency, µM (highest dose often 65.8 µM), for inactives: at the highest dose activity change, negative = inhibition, usual class: inhibitors; hit rate 0.35% among 350,000; AID 2517;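 note: plate controls were vehicle for no effect and reference inhibitor for full effect; nearly all actives have a fitted effect of over 55% in size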
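Compound pre-exposure to 0.75 nM APE1, 15 min at ambient temperature. Reaction initiated with 50 nM TAMRA/BHQ-2 THF substrate, read immediately in kinetic mode, 525 nm excitation, 598 nm emission.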
FEN1 inh: blocks human flap endonuclease 1 | hit rate 0.35% among 390,000 | P39748 | Recombinant FEN1 flap cleavage, fluorescence, 15 min | Potency, µM (series often up to 114 µM), without a hit: at the top dose activity change, negative = inhibition, usual class: inhibitors | AID 588795; note: nearly all actives have a fitted effect of over 65% in size
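Compounds are tested as a concentration series against 10 nM FEN1; after a 15 min room-temperature preincubation, 50 nM substrate starts cleavage, with plate reads at 0 and 15 min. Normalized responses are fitted by a Hill equation.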
RECQ1 inh-1: blocks DNA unwinding by human RECQ1; RECQ1 DNA unwinding, red fluorescence kinetic read; P46063; hit rate 0.54% among 240,000; Potency, µM (titrated, usually from 57.3 µM), for the others: at the highest dose activity, negative = inhibition, most hits filed as inhibitors;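 note: plate controls were vehicle for no effect and no enzyme for full effect; nearly all actives have a fitted effect of over 30% in size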
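RECQ1T1 50 nM; forked duplex (20 bp + 30-nt ss tails) 200 nM, ATP 2 mM final; pH 8.0, 2 mM MgCl2, 2.5 ug/ml poly(dI-dC); 15 min compound preincubation; discontinuous kinetic read over 2 h at RT.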
TDP1 block: TDP1 (human) enzyme inhibition; Q9NUW8; recombinant TDP1, AlphaScreen DNA substrate cleavage; Potency, µM (highest dose often 130 µM), inactives show at the top dose activity change, negative = inhibition, actives largely listed as inhibitors; hit rate 0.28% among 350,000; AID 485290; note: nearly all actives have a fitted effect of over 40% in size
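Enzyme-compound mixtures sat 15 min at room temperature, followed by a 5 min reaction with 15 nM final substrate and 10 min with AlphaScreen beads. Recombinant human Tdp1 was used at 1 nM final.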
RECQ1 inh conf: confirmation of human RECQ1 helicase inhibitors. shares compounds with RECQ1 inh-1. RECQ1 helicase DNA unwinding, fluorescence. Potency, µM (doses to about 229 µM), inactives show at the highest dose activity change, negative = inhibition, hits mostly inhibitors. hit rate 28% among 610; note: nearly all actives have a fitted effect of over 45% in size
RECQ1 ADP FP: counter-screen for RECQ1 inhibitors: ADP displacement; hit rate 27% among 530; Potency, µM (doses to about 228 µM), without a hit: top-dose activity change, negative = inhibition, most hits filed as inhibitors; shares compounds with RECQ1 inh-1; ADP fluorescence polarization displacement counterscreen; note: nearly all actives have a fitted effect of over 45% in size
RECQ1 inh-2: RECQ1 helicase inhibition confirmed, round 2; shares compounds with RECQ1 inh-1; hit rate 15% among 1,100; Potency, µM (series often up to 119 µM), inactives show at the top dose activity, negative = inhibition, most hits filed as inhibitors; recombinant RECQ1 DNA unwinding, red fluorescence; AID 504841; note: nearly all actives have a fitted effect of over 50% in size
* marks the source's active call; other numbers are inactive results; [ ] = remark or other dose. Calls come from the whole dose curve; as a rule, active = well fitted curve in the direction sought with a large enough effect; inconclusive = small, poorly fitted or top-dose-only effect, or another doubt; inactive = no such curve, though single readings can be large; an effect the other way counts as inactive or inconclusive. Unless noted, % is set by controls: 0 for no effect and ±100 for the full control effect; potency is the fitted concentration of half-maximal effect.

Screening O=S(=O)(NCCc1csc2nc(-c3ccccc3)nn12)c1ccc(Oc2ccccc2)cc1 returned BLM helicase inh -1.1%, FEN1 inh -20.7% and TDP1 block 2.6%.
For O=C1C(Cl)=C(N2CCC(C(=O)O)CC2)C(=O)c2ccccc21 the results were BLM helicase inh -30.0%, APEX1 inh inconclusive, FEN1 inh -14.2%, RECQ1 inh-1 22.4µM*, TDP1 block -5.5% and RECQ1 inh-2 35.5µM*.
CCc1cc(=O)oc2cc(C)c(CN3CCCCC3)c(O)c12 was read as BLM helicase inh 17.8µM*, APEX1 inh 22.4µM*, FEN1 inh 50.1µM*, RECQ1 inh-1 10µM*, RECQ1 inh conf inconclusive, RECQ1 ADP FP 63.1µM* and RECQ1 inh-2 -14.8%.
Screening CCOc1ccc(C(=O)Nc2cccc(-c3cc4ccccc4oc3=O)c2)cc1[N+](=O)[O-] returned BLM helicase inh -10.1%, APEX1 inh -10.7%, FEN1 inh 1.6%, RECQ1 inh-1 25.1µM*, TDP1 block 2.0% and RECQ1 inh-2 inconclusive.
Screening CC(=O)Nc1ccc(OC2=NS(=O)(=O)c3ccccc32)cc1 returned TDP1 block 2.7%.
Screening C/C(=N\NC(=O)CSCc1ccc([N+](=O)[O-])cc1)c1cccc(Br)c1 returned BLM helicase inh -0.8%, APEX1 inh 11.2%, FEN1 inh -4.9%, RECQ1 inh-1 1µM*, TDP1 block 7.9% and RECQ1 inh conf -4.2%[114 µM].
For FC(F)Oc1ccc(C2=Nn3c(nnc3-c3ccccc3C(F)(F)F)SC2)cc1OCC1CC1 the results were APEX1 inh -2.1%.
O=C(/C=C/c1ccco1)N1CCCC(c2ccccc2)C1 (configuration not stated) was read as BLM helicase inh -18.2%, APEX1 inh -14.8%, FEN1 inh 4.4%, RECQ1 inh-1 inconclusive, TDP1 block -3.5% and RECQ1 inh-2 inconclusive.
Screening Cc1cccc(S(=O)(=O)NC2CCN(C#N)C2)c1 (configuration not stated) returned TDP1 block 0.0%.
For Cc1ccc(C2C(C#N)=C(N)Oc3c2oc(CO)cc3=O)o1 (configuration not stated) the results were BLM helicase inh -1.3%, APEX1 inh inconclusive, FEN1 inh 3.3%, RECQ1 inh-1 39.8µM* and RECQ1 inh-2 7.9%.
O=[N+]([O-])c1ccc(Nc2nc(N/N=C/c3cccc(F)c3)nc(N3CCCC3)n2)cc1 was read as BLM helicase inh 4.2%, APEX1 inh inconclusive, FEN1 inh -4.5%, RECQ1 inh-1 -0.1% and TDP1 block 8.2%.
For CCOc1ccc(C(=O)Nc2cc(-c3nc4ccccc4[nH]3)ccc2Cl)cc1[N+](=O)[O-] the results were BLM helicase inh inconclusive, APEX1 inh inconclusive, FEN1 inh inconclusive, RECQ1 inh-1 inconclusive and RECQ1 inh-2 56.2µM*.
Screening CCc1ccc(/C=C2/SC(N3CCOCC3)=NC2=O)cc1 returned BLM helicase inh -0.1%, APEX1 inh 3.4%, FEN1 inh 4.4% and RECQ1 inh-1 -7.3%.
Cc1nn(CCc2nc(-c3ccco3)cs2)c2[nH]c(=O)cc(C(F)(F)F)c12 was read as BLM helicase inh inconclusive, APEX1 inh inconclusive, FEN1 inh inconclusive, RECQ1 inh-1 14.1µM*, TDP1 block inconclusive, RECQ1 inh conf inconclusive, RECQ1 ADP FP inconclusive and RECQ1 inh-2 inconclusive.
